A selection: hits, their analogues and other compounds. The true share with any hit is near 3.6%.
Mtb FBA inh – Mtb FBA enzyme inhibitors, primary screen, biochemical, fluorescence, strain H37Rv. Fructose-bisphosphate aldolase (Mycobacterium tuberculosis (strain ATCC 25618 / H37Rv)), …. purified M. tuberculosis FBA, fluorescence read-out. inhibition, % at 1 µM. actives 2.3% (n = 360,000); in the data active = inhibition above about 27%
Target sequence (P9WQA3 whole entry, looked up): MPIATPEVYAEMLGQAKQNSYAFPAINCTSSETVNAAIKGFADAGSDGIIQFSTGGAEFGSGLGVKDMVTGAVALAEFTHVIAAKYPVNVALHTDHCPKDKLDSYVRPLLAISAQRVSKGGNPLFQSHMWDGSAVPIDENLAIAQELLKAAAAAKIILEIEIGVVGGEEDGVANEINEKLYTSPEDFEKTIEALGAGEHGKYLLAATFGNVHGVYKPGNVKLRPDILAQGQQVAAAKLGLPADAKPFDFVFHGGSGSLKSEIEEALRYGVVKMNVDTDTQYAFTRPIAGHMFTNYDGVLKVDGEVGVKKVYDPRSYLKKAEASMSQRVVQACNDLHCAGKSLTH
DUSP3 inh – VHR1 phosphatase inhibitors, primary screen, biochemical, absorbance, uHTS; recombinant VHR phosphatase, pNPP absorbance; AID 1654, 2009; inhibition, % at 13.3 µM; Dual specificity protein phosphatase 3 (Homo sapiens), P51452; actives 0.52% (n = 290,000); in the data active = inhibition above about 50%
Target sequence (P51452 whole entry, looked up): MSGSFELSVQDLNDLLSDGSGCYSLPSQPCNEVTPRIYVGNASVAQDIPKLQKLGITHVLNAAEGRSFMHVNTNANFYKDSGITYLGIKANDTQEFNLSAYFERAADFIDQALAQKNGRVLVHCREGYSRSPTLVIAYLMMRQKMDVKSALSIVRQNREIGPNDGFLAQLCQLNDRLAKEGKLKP
Mtb hypoxia inh – PubChem AID 1159583. M. tuberculosis hypoxia-regulated fluorescent reporter, fluorescence. fluorescence inhibition, % (no concentration beside the values). actives 0.1% (n = 300,000); in the data active = fluorescence inhibition mostly above about 23%, no sharp cut-off; inactive = mostly below about 17%
Mtb betalactam – beta-lactam sensitization of Mtb H37Rv, H37Rv | M. tuberculosis H37Rv growth with meropenem, percent inhibition | AID 434955, 2010 | actives 0.27% (n = 330,000) | inhibition, % at 25 µM; call rule not given here;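 note: growth measured after seven days incubation then overnight dye step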
GDH-TPI inh – GDH-TPI coupling enzyme inhibitors, primary screen, artefact control for M. tuberculosis FBA inhibitor project, biochemical, absorbance, full deck | AID 588335, 2011 | inhibition, % at 4.8 µM | actives 1.2% (n = 360,000) | GDH-TPI coupled enzyme counterscreen, NADH absorbance; in the data active = inhibition above about 30%
A number is an active result; – = inactive; ? = inconclusive; · = no result shown; + = active, no number.

SMILES	Mtb FBA inh	DUSP3 inh	Mtb hypoxia inh	Mtb betalactam	GDH-TPI inh
COc1ccc(C2=NN(C(=O)CCCC(=O)O)C(c3cccs3)C2)cc1OC (configuration not stated)	–	–	–	–	–
CC1C(=O)NN=C1C(=O)NN=Cc1ccc(O)cc1O (configuration not stated)	·	·	–	·	·
CCC1(CC)Cc2ccccc2-c2nc(NCCO)[nH]c(=O)c21	168	–	–	–	–
CCCc1cc(=O)oc2c3c(cc(OCC(=O)N[C@@H](C)C(=O)O)c12)OC(C)(C)CC3	+	–	–	–	–
CCOc1ccc(NC2OC(C)C(O)C(O)C2O)c([N+](=O)[O-])c1 (configuration not stated)	112	–	–	–	–
COCc1cc(C)nc(NN=Cc2ccc(-c3ccc(Cl)cc3[N+](=O)[O-])o2)c1C#N	·	·	–	·	·
NC(=O)COc1ccc2cc(-c3ccc(F)cc3)c(=O)oc2c1	+	–	–	–	–
OCCN(CCO)c1ccc(C(c2ccccc2Cl)c2ccc(N(CCO)CCO)cc2Cl)c(Cl)c1	–	–	–	–	–
CS(=O)(=O)c1nc(-c2ccc(Br)cc2)cc(-c2ccccc2)c1C#N	–	–	–	–	–
CCN1CCN(Cc2c(O)ccc3c(=O)c(-c4ccccc4OC)coc23)CC1	119	–	–	–	–
CCCCn1c(-c2ccc(C(C)(C)C)cc2)nc2cc3[nH]c(=O)c(C(C)C)nc3cc21	–	–	–	–	–
Oc1ccc(C[C@@H](CN2CCC[C@@H]2CN2C(=S)NC[C@@H]2Cc2ccccc2)N2C[C@H](Cc3ccccc3)N(CCc3ccccc3)C2=S)cc1	–	·	·	·	·
CC(C)C=C1CCCCC1N(C)C(=O)NC(C)C (configuration not stated)	·	·	–	·	·
O=c1oc2cc(OCc3c(F)c(F)c(F)c(F)c3F)ccc2cc1-c1ccccn1	–	–	–	–	–
CCC1=C(OC(=O)N(CC)CC)N2C(=O)OC(=NCC3CC3)[C@]2(C)C2C1=CCC1C(=O)N(C)C(=O)C12 (some centres not stated)	·	·	–	·	·
CCC(C)C(N)c1cn(C(Cc2ccc(O)cc2)C(=O)N2CCNCC2)nn1 (configuration not stated)	·	·	–	·	·
O=C(Nc1ccc2c(c1)OCO2)c1cnc2n(c1=O)CCS2	–	–	–	–	–
S=c1[nH]cnc2sc(-c3ccccc3)cc12	–	–	·	–	52
OCCN(CC(O)Cn1ccc2ccccc21)CC(O)Cn1ccc2ccccc21 (configuration not stated)	–	50.8	–	–	–
Cc1cccc(C=Nn2c(C)nc3ccccc3c2=O)c1	·	·	–	·	·
NC(=O)Cn1c(O)c(N=NC(=O)CNC(=O)/C=C/c2ccccc2)c2ccccc21	–	–	–	–	37
O=C(CN1C(=O)COc2ccccc21)NCCN1CCCC1	–	50	–	–	–
Cc1c(-c2ccccc2)nc2ccccc2c1C(=O)Oc1ccc([N+](=O)[O-])cc1	–	–	·	–	–
COc1cc(OC)c2c(=O)c(OC)c(-c3ccc(OC)c(OC)c3)oc2c1	103	–	·	–	–
COc1ccc([N+]([O-])=Cc2ccco2)cc1	·	·	–	·	·
SMILES	Mtb FBA inh	DUSP3 inh	Mtb hypoxia inh	Mtb betalactam	GDH-TPI inh
COC(=O)C(c1ccccc1)N(C)S(=O)(=O)c1cccc(S(=O)(=O)N(C)C(C(=O)OC)c2ccccc2)c1 (configuration not stated)	·	·	–	·	·
C#CCOCCOCCOCCNc1nc(N2CCOCC2)nc(N2CCN(C(=O)C(CCCN=C(N)N)n3cc(C(N)C(C)CC)nn3)CC2)n1 (configuration not stated)	·	·	–	·	·
O=C(N/N=C/c1ccccn1)c1[nH]c2ccc([N+](=O)[O-])cc2c1-c1ccccc1	–	–	·	–	41
CCOC(=O)c1sc(N=Cc2c(O)ccc3ccccc23)cc1C	·	·	–	·	·
CCN(CC)c1ccc(/C=N/NC(=O)c2c[nH]c3ccccc23)cc1	–	–	·	–	–
COc1ccc(-c2cc(=O)c3ccccc3o2)cc1	+	–	·	–	32
NC(=O)CSc1nc2c(c(=O)n1-c1ccccc1)C1(CCCCC1)Cc1ccccc1-2	–	–	–	–	–
CCN(CC)c1ccc(C=Nc2ccccc2C)c(O)c1	–	–	–	–	37
Nc1c(C(=O)NCc2ccco2)c2nc3ccccc3nc2n1CCc1ccccc1F	70	–	–	–	–
CNCC1Oc2c(NS(=O)(=O)c3ccc(F)cc3)cccc2C(=O)N(C(C)CO)CC1C (configuration not stated)	·	·	–	·	·
O=C(Nc1cccc(-c2csc(Nc3ccc(Cl)cc3)n2)c1)c1cc([N+](=O)[O-])cc(C(F)(F)F)c1	–	–	–	–	41
COc1cccc(CN2CCN(C(=O)C3CCC(=O)N(C4CCCC4)C3)CC2)c1 (configuration not stated)	–	51.2	–	–	–
COCC=CC1=CC2=CC(=O)C(C)(OC(=O)c3cnc4ccccc4n3)C(=O)C2=CN1CCCOC(C)C (configuration not stated)	·	·	–	·	·
O=c1nc(-c2ccccc2)c2cc(SC(F)F)ccc2[nH]1	–	53	–	–	–
O=C1C2CCN(CC2)C1Cc1ccc2ccccc2c1O (configuration not stated)	·	·	–	·	·
CCOC(=O)N1CCN(C(=O)CSc2nc(-c3cccc(C)c3)ns2)CC1	–	–	44.1	–	–
Cc1ccc(C=NNC(=O)C(C)Oc2ccccc2[N+](=O)[O-])s1 (configuration not stated)	·	·	–	·	·
Fc1ccc(NN=C2CCSc3sccc32)c(F)c1	·	·	–	·	·
CCC1(C)Cc2ccccc2-c2nc(NCCO)n(-c3ccc(C)cc3)c(=O)c21 (configuration not stated)	163	–	·	–	–
CC(C)C[C@H](NC(=O)CCCn1nnc2ccccc2c1=O)C(=O)O	–	–	–	–	59
O=C(NN=Cc1ccccc1F)c1ccc(COc2ccccc2Cl)o1	·	·	–	·	·
CC(=C/c1ccco1)/C=N/NC(=O)Cc1cccn1C	–	–	·	–	–
C#CCOCCOCCOCCNc1nc(N2CCN(C(=O)C(CCCCN)n3cc(CCCC)nn3)CC2)nc(N2CCN(C(=O)C(C(C)CC)n3cc(CCCCN)nn3)CC2)n1 (configuration not stated)	·	·	–	·	·
COc1cc(/C=C(\C#N)C(N)=O)ccc1OCc1c(C)no[n+]1[O-]	–	–	–	–	31.2
CN(CC(=O)OCC(=O)NC(=O)c1cccn1C)S(=O)(=O)c1ccc(Cl)cc1	193	–	·	–	–
SMILES	Mtb FBA inh	DUSP3 inh	Mtb hypoxia inh	Mtb betalactam	GDH-TPI inh
Cc1c(C(=O)/C=C/N(C)C)nnn1-c1ccc(Cl)c(Cl)c1	–	–	–	–	42
CN(CCC#N)C(=O)COC(=O)c1ccccc1OCc1ccccc1Cl	–	–	–	–	–
COCCn1c(=NC(=O)CSCC(=O)NC2CCCCC2)sc2cc(OC)ccc21	–	–	·	–	42
COc1ccc(C#Cc2c(-c3ccsc3)oc3ccc(N4CCOCC4)cc23)cc1	–	·	–	–	33
COc1ccc(N=c2cc(-c3ccc(O)cc3)oc3ccccc23)cc1	–	–	–	–	–
CCN(CC)c1ccc(/C=N/NC(=O)c2ccco2)cc1	–	–	·	–	43
CCOc1cc2c(cc1/C=C/C(=O)O)OC(C)C2 (configuration not stated)	148	–	–	–	–
COC(=O)c1cnn(-c2ccc(F)cc2F)c1/C=N/NC(=S)NC(C)(C)C	–	–	·	–	36.0
O=c1[nH]c(=S)n(-c2cccc(Cl)c2)c(O)c1/C=N/N1CCOCC1	–	–	–	–	34.7
